Measured values: PubChem BioAssay (NCI)
This is part of a sample that, as a whole, favours compounds with a hit. Of some 79,000 tested, about 15% had one in any assay. A number with no mark means an inactive call. Calls of active or inactive are those of the source. Rule as the data show it: active = growth inhibition above about 70%; inactive = the rest.

What was measured:
[1] = NCI Yeast Anticancer Drug Screen. Data for the rad50 strain (AID 155);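 also: 0% = growth of vehicle-only cultures of the same strain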; settings: S. cerevisiae rad50 strain growth inhibition, active compounds read high
Summary of the method: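 Cells are treated with compound, grown, and their growth is then scored against vehicle-only cultures of the same repair-deficient yeast strain.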

[2] = NCI Yeast Anticancer Drug Screen. Data for the mec2-1 strain (AID 157); settings: S. cerevisiae mec2-1 strain, active compounds read high
Summary of the method: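 Mutant yeast (mec2-1) grown with compound; growth inhibition relative to vehicle control reported.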

[3] = NCI Yeast Anticancer Drug Screen. Data for the sgs1 mgt1 strain (AID 161);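 also: 0% = growth of cultures given vehicle only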; settings: S. cerevisiae sgs1 mgt1 strain, active compounds read high
Summary of the method: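 Yeast cells carrying a defined DNA-repair defect were exposed to test compounds. Growth inhibition was measured relative to vehicle-treated controls.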

[4] = NCI Yeast Anticancer Drug Screen. Data for the cln2 rad14 strain (AID 165);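 also: 0% = growth equal to vehicle treated cultures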; settings: S. cerevisiae cln2 rad14 strain, active compounds read high
Summary of the method: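 Readout is yeast growth inhibition versus vehicle-treated controls, using a strain with cln2 and rad14 alterations exposed to compound.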

[5] = NCI Yeast Anticancer Drug Screen. Data for the bub3 strain (AID 167); settings: S. cerevisiae bub3 mutant strain, active compounds read high
Summary of the method: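 Part of a panel of yeast mutants defective in DNA damage repair or cell cycle regulation. Each strain is grown with compound, and inhibition is calculated relative to solvent-treated cultures.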

[6] = NCI Yeast Anticancer Drug Screen. Data for the mlh1 rad18 strain (AID 175); settings: S. cerevisiae mlh1 rad18 strain growth inhibition, active compounds read high
Summary of the method: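 Genetically defined yeast (DNA repair-deficient) exposed to compounds; growth inhibition determined relative to vehicle.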

[7] = at 5.0 µM (retest, dose inferred, filed as 0.5)
[8] = at 50.0 µM (retest, dose inferred, filed as 5.0)

Structure (SMILES) | growth inhibition [1, 7] | growth inhibition [1, 8] | growth inhibition ([1]; at 50.0 µM) | growth inhibition [2, 7] | growth inhibition [2, 8] | growth inhibition ([2]; at 50.0 µM) | growth inhibition [3, 7] | growth inhibition [3, 8] | growth inhibition ([3]; at 50.0 µM) | growth inhibition [4, 7] | growth inhibition [4, 8] | growth inhibition ([4]; at 50.0 µM) | growth inhibition [5, 7] | growth inhibition [5, 8] | growth inhibition ([5]; at 50.0 µM) | growth inhibition [6, 7] | growth inhibition [6, 8] | growth inhibition ([6]; at 50.0 µM)
c1ccc(CN2CCC3(CC2)SSC2(CCN(Cc4ccccc4)CC2)S3)cc1 | 3% | 16% | 53.7% | 2% | 23% | 23.4% | 22% | 67% | 61.2% | 4% | 8% | 68.3% | 5% | 43% | 27.1% | 6% | 32% | 52%
CN1C(Cl)=NS(=O)(=O)c2ccccc21 | 18% | 22% | -23% | 14% | 19% | -5.6% | 9% | 18% | -12.4% | 20% | 20% | -1.3% | 15% | 11% | 6.35% | 15% | 25% | 8.95%
O=C(Nc1ccc(NC(=O)Nc2cc(C(=O)Nc3ccc(C4=NCCN4)cc3)ccc2C(=O)Nc2ccc(C3=NCCN3)cc2)cc1)Nc1cc(C(=O)Nc2ccc(C3=NCCN3)cc2)ccc1C(=O)Nc1ccc(C2=NCCN2)cc1 | 7% | -4% | 95.5% (active) | 0% | -6% | 94.5% (active) | 2% | -3% | 95.9% (active) | -1% | 1% | 95% (active) | 2% | 16% | 97% (active) | 7% | -2% | 96.5% (active)
Cc1ccc(N=Nc2sc(N)nc2C)cc1C | -154% | -57% | 64% | -51% | -30% | 35.8% | -65% | -45% | 14.1% | -58% | -47% | 30.1% | -62% | -12% | 87.9% (active) | -125% | -52% | 85.4% (active)
Cc1ccc(C(=O)C(CN(C)C)CN(C)C)cc1 | 16% | 41% | 83.7% (active) | 12% | 63% | 92.3% (active) | 20% | 76% (active) | 88.5% (active) | 17% | 39% | 73.2% (active) | 16% | 65% | 88.7% (active) | 14% | 72% (active) | 88% (active)
CN(Cc1cnc2nc(N)nc(N)c2n1)c1ccc(C(=O)NC(CCC(=O)O)C(=O)O)c(Cl)c1Cl (configuration not stated) | -4% | 79% (active) | 94.2% (active) | 41% | 98% (active) | 98.2% (active) | -5% | 55% | 85.5% (active) | -8% | -13% | -11.2% | -21% | 64% | 77.5% (active) | 13% | 82% (active) | 88.2% (active)
Cc1cc(Cl)c(O)c(-c2cc(-c3ccccc3O)c(C#N)c(N)n2)c1 | 4% | 75% (active) | 59.5% | -22% | 80% (active) | 52.1% | -28% | 80% (active) | 67.7% | -4% | 65% | 69.4% | -59% | 73% (active) | 62.4% | -23% | 87% (active) | 55%
CC(CCC(=O)O)[C@H]1CCC2[C@H]3C(CC[C@@]21C)[C@@]1(C)CCC(O)C[C@H]1C[C@@H]3O (some centres not stated) | -11% | 46% | 75.1% (active) | -13% | 56% | 73.2% (active) | -10% | 60% | 79.3% (active) | 2% | 73% (active) | 73% (active) | -13% | 86% (active) | 56.1% | -26% | 76% (active) | 71.6% (active)
N#Cc1sc2c(c1OC(=O)c1ccc(Cl)cc1)c(=O)n(-c1ccccc1)c(=S)n2-c1ccccc1 | -4% | -16% | 1.5% | 5% | -24% | 2.4% | -3% | 0% | -0.45% | 5% | 6% | 34.5% | -3% | 2% | 4.95% | -2% | 1% | -7.35%
